Assay results published in the supplement of paper PMC10849652.
About 8,800 targets were measured; listed, in parts, are those with a hit and a random draw of the rest. About 0.5% of all pairs of compound and target were hits.

Experiments:
Assay in all cases: log2 fold change, soluble protein after heating vs DMSO (PISA); higher = thermal stabilisation; K562 lysate, 10 uM; active = over 0.2 and 3.5 SD of the protein, either way, in both replicates (recomputed)
[1] = compound: CS(=O)(=O)CCNCc1ccc(-c2ccc3ncnc(Nc4ccc(OCc5cccc(F)c5)c(Cl)c4)c3c2)o1 [lapatinib]
How it was run: (§1)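 The values are log-two fold changes in thermal stability compared with solvent controls and come from duplicates. They were obtained by TMTpro 16plex LC-MS/MS, with channel sums equalised, on the supernatant after 21,000xg for 90 min. That supernatant came from crude K562 extract at 1 mg/mL protein treated with 10 μM compound for 30 min, heated for 3 min across 48°C-58°C, pooled and brought to 0.5% NP-40 at 4°C.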

[2] = compound: CS(=O)(=O)N1CCN(Cc2cc3nc(-c4cccc5[nH]ncc45)nc(N4CCOCC4)c3s2)CC1 [pictilisib]
How it was run: as §1

[3] = compound: C[C@@H](Oc1cc(-c2cnn(C3CCNCC3)c2)cnc1N)c1c(Cl)ccc(F)c1Cl [crizotinib]
How it was run: as §1

[4] = compound: C[C@H](C1=CC=C(C=C1)C(=O)NC2=C3C=CNC3=NC=C2)N
How it was run: as §1

[5] = compound: C[C@H](Nc1ncnc2nc[nH]c12)c1cc2cccc(Cl)c2c(=O)n1-c1ccccc1 [duvelisib]
How it was run: as §1

[6] = compound: Cc1cc(Nc2cc(CN3CCOCC3)c3nc(C)c(Cc4ccc(Cl)cc4F)n3n2)n[nH]1 [gandotinib]
How it was run: as §1

[7] = compound: Cc1cc(Nc2cc(N3CCN(C)CC3)nc(Sc3ccc(NC(=O)C4CC4)cc3)n2)n[nH]1 [tozasertib]
How it was run: as §1

[8] = compound: Cc1ccc(-n2nc(C(C)(C)C)cc2NC(=O)Nc2ccc(OCCN3CCOCC3)c3ccccc23)cc1 [doramapimod]
How it was run: as §1

[9] = compound: Cc1ccc(NC(=O)c2ccc(CN3CC[C@H](N(C)C)C3)c(C(F)(F)F)c2)cc1Nc1nccc(-c2cncnc2)n1 [bafetinib]
How it was run: as §1

[10] = compound: Cc1cccc(CC(=O)N2CCc3c2ccc(-c2cn(C)c4ncnc(N)c24)c3F)n1
How it was run: as §1

Measured: log2 fold change

RBBP8 isoform 2 (UniProt Q99708)
Sequence of UniProt Q99708 (Q99708 whole entry, looked up): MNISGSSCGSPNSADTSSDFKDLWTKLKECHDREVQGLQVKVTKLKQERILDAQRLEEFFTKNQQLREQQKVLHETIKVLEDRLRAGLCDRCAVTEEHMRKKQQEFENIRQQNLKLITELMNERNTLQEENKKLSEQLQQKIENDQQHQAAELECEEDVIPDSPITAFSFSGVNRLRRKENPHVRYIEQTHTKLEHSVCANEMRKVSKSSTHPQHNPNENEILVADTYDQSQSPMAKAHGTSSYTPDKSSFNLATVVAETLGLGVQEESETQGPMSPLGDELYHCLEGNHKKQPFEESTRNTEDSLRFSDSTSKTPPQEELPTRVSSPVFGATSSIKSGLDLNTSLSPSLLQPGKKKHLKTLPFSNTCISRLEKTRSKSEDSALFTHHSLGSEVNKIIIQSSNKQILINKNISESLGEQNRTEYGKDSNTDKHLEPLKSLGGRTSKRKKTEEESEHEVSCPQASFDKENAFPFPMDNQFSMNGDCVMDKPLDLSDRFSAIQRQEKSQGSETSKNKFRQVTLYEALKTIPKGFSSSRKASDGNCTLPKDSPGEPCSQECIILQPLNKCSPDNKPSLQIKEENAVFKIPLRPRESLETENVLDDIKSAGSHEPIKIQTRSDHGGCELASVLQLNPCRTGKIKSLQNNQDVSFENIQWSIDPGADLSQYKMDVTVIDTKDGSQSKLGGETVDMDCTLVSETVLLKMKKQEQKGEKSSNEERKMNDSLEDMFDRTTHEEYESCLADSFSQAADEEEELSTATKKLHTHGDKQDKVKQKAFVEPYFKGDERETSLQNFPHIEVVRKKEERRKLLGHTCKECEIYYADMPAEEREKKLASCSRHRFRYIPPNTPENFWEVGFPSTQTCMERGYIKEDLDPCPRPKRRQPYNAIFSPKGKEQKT
inactive: [1] -0.042 | [2] 0.069 | [3] -0.085 | [4] 0.065 | [5] 0.032 | [6] -0.013 | [7] 0.177 | [8] 0.024 | [9] -0.079 | [10] 0.007

RABL3 (UniProt Q5HYI8)
inactive: [1] 0.036 | [2] -0.028 | [3] -0.102 | [4] -0.017 | [5] 0.198 | [6] -0.097 | [7] -0.003 | [8] 0.085 | [9] -0.05 | [10] 0.031

RABGGTB (UniProt P53611)
inactive: [1] -0.02 | [2] 0.006 | [3] -0.031 | [4] 0.135 | [5] 0.043 | [6] -0.051 | [7] -0.023 | [8] 0.016 | [9] -0.087 | [10] 0.028

RASA2 (UniProt Q15283)
Sequence of UniProt Q15283 (Q15283 whole entry, looked up): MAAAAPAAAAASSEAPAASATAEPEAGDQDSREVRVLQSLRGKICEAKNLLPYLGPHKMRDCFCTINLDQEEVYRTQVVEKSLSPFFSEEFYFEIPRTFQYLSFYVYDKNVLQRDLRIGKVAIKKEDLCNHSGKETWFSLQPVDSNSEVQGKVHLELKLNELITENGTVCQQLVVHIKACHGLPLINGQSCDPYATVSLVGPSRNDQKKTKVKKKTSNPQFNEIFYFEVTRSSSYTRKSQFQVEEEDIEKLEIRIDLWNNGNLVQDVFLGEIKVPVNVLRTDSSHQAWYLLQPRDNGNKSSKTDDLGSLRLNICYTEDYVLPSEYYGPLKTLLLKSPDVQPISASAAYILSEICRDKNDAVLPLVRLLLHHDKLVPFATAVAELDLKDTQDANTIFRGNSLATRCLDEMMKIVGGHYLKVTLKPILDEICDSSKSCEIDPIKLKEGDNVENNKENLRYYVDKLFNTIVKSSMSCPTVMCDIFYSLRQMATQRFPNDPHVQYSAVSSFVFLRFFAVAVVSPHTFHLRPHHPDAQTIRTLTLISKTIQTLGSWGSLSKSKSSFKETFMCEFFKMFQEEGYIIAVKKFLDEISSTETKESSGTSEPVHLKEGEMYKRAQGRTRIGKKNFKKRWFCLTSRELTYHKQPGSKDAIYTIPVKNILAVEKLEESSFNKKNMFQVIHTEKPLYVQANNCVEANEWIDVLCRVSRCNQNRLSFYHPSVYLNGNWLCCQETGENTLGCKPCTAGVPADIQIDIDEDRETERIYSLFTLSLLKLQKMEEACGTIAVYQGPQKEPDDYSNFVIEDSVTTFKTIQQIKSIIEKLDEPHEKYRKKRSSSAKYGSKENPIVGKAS
inactive: [1] 0.026 | [2] -0.089 | [3] -0.014 | [4] -0.007 | [5] -0.045 | [6] -0.087 | [7] 0.013 | [8] 0.072 | [9] -0.078 | [10] 0.096

RRAGA (UniProt Q7L523)
inactive: [1] 0 | [2] -0.06 | [3] -0.084 | [4] 0.075 | [5] 0.063 | [6] -0.035 | [7] -0.033 | [8] -0.058 | [9] -0.018 | [10] -0.02

SAR1A (UniProt Q9NR31)
Sequence of UniProt Q9NR31 (Q9NR31 whole entry, looked up): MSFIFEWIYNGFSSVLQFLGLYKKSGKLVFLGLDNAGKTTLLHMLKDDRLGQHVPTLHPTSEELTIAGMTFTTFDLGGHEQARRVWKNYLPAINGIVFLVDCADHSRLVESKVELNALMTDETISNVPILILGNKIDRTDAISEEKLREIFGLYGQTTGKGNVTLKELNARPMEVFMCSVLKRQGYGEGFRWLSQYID
inactive: [1] 0.101 | [2] 0.191 | [3] -0.056 | [4] 0.033 | [5] 0.002 | [6] 0.341 | [7] 0.027 | [9] -0.022 | [10] 0.156
active: [8] 0.504

SEH1L isoform 1 (UniProt Q96EE3)
Sequence of UniProt Q96EE3 (Q96EE3 whole entry, looked up): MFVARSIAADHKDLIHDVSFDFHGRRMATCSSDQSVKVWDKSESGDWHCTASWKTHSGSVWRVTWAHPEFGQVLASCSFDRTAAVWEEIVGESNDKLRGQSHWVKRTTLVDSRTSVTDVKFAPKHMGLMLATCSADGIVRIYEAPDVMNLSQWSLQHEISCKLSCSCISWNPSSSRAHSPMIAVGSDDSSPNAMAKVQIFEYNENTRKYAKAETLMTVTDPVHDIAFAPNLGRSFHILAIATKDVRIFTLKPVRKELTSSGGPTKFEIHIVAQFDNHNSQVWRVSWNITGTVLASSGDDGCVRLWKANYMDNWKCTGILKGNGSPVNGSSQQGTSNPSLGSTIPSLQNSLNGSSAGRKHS
inactive: [1] -0.03 | [2] -0.009 | [3] 0.01 | [4] -0.027 | [5] -0.049 | [6] 0.029 | [7] 0.011 | [8] 0.007 | [9] -0.085 | [10] 0.052

RPS18 (UniProt P62269)
inactive: [1] -0.046 | [2] 0.006 | [3] -0.028 | [4] -0.186 | [5] -0.019 | [6] 0.071 | [7] 0.008 | [8] 0.026 | [9] -0.004 | [10] 0.094

RPAP1 (UniProt Q9BWH6)
inactive: [1] -0.012 | [2] -0.027 | [3] -0.026 | [4] -0.026 | [5] 0.021 | [6] -0.002 | [7] 0.018 | [8] 0.001 | [9] -0.041 | [10] 0

RNASEL (UniProt Q05823)
inactive: [1] -0.034 | [2] -0.076 | [3] -0.04 | [4] -0.011 | [5] 0.007 | [6] -0.068 | [7] -0.014 | [8] -0.007 | [9] -0.018 | [10] -0.013

REL isoform 2 (UniProt Q04864)
Sequence of UniProt Q04864 (Q04864 whole entry, looked up): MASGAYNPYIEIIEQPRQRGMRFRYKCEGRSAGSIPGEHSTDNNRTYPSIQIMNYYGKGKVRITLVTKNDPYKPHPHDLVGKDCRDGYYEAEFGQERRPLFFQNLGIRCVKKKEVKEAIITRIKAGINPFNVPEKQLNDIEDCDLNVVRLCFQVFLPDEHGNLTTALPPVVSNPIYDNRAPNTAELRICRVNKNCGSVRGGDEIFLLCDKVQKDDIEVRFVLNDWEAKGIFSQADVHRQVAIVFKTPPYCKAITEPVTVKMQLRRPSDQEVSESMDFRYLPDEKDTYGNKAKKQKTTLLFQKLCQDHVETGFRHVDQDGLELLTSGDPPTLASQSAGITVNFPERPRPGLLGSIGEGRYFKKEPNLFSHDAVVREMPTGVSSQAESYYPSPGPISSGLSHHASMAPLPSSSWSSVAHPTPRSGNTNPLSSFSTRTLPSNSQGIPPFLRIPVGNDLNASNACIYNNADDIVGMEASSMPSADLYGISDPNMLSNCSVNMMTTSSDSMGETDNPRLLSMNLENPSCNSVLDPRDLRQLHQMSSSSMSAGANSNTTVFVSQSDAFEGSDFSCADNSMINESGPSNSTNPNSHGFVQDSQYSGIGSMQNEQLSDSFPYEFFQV
active: [4] 0.32
inactive: [1] 0.014 | [2] 0.005 | [3] -0.025 | [5] 0.001 | [6] 0.074 | [7] 0.052 | [8] 0.023 | [9] -0.04 | [10] -0.072

RARS (UniProt P54136)
inactive: [1] 0.003 | [2] 0.019 | [3] -0.047 | [4] 0.039 | [5] -0.018 | [6] -0.078 | [7] 0.019 | [8] 0.042 | [9] -0.029 | [10] 0.041

RAE1 (UniProt P78406)
Sequence of UniProt P78406 (P78406 whole entry, looked up): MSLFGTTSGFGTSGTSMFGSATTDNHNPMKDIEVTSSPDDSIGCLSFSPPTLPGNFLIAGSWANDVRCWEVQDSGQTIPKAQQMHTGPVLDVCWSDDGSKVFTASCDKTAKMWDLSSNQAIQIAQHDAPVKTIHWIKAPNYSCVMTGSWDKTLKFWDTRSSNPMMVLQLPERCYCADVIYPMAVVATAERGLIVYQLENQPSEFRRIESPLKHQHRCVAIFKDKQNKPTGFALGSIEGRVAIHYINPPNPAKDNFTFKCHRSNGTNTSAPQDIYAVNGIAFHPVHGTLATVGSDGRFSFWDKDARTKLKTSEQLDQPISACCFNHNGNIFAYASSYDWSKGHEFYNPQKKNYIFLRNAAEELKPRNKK
inactive: [1] 0.055 | [2] 0.003 | [3] 0.05 | [4] -0.158 | [5] -0.063 | [6] 0.031 | [7] -0.071 | [8] -0.032 | [9] 0.235 | [10] 0.111

RCOR1 (UniProt Q9UKL0)
inactive: [1] -0.056 | [2] -0.069 | [3] 0.048 | [4] -0.083 | [5] -0.004 | [6] -0.009 | [7] 0.019 | [8] -0.061 | [9] -0.056 | [10] 0.041

SEC62 (UniProt Q99442)
inactive: [1] 0.028 | [2] -0.029 | [3] 0.011 | [4] 0.231 | [5] 0 | [6] -0.07 | [7] -0.024 | [8] 0.002 | [9] 0.029 | [10] -0.072

RAI14 isoform 2 (UniProt Q9P0K7)
inactive: [1] -0.026 | [2] -0.007 | [3] -0.014 | [4] 0 | [5] -0.025 | [6] -0.051 | [7] 0.009 | [8] 0 | [9] -0.029 | [10] 0.002

RPS6KB1 (UniProt P23443)
inactive: [1] 0.009 | [2] 0.075 | [3] 0.16 | [4] -0.104 | [5] 0.001 | [6] 0.051 | [7] 0.022 | [8] -0.05 | [9] 0.006 | [10] 0.177

SEC24D isoform 2 (UniProt O94855)
Sequence of UniProt O94855 (O94855 whole entry, looked up): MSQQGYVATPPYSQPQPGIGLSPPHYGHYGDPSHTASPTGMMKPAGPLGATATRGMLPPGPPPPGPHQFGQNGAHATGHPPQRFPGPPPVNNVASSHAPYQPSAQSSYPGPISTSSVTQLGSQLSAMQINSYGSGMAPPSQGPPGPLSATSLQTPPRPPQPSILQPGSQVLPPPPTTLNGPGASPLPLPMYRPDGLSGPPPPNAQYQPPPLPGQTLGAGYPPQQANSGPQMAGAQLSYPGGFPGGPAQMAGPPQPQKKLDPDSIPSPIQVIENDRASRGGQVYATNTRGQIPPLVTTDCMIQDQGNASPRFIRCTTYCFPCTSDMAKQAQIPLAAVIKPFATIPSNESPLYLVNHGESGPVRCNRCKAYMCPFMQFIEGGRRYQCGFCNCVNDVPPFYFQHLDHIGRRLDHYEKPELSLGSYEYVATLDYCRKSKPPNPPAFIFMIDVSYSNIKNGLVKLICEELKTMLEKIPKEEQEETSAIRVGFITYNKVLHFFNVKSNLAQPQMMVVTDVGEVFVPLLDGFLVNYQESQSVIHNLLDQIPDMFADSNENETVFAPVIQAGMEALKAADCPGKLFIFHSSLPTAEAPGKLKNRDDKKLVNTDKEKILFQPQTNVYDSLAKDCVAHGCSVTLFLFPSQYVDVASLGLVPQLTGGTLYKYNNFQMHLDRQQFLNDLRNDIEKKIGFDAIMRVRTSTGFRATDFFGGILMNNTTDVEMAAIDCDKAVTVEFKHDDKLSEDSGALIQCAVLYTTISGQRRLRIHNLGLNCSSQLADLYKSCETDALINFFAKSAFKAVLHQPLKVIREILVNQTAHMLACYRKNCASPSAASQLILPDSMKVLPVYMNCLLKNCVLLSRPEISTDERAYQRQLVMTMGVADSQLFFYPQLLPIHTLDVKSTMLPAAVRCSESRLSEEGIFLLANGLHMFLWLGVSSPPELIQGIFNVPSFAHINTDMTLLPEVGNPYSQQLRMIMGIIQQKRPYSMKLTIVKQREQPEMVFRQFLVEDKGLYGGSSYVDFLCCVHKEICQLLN
inactive: [1] 0.016 | [2] -0.03 | [3] 0 | [4] 0.031 | [5] 0.017 | [6] -0.02 | [7] 0.005 | [8] 0 | [9] -0.026 | [10] -0.019

RTN4IP1 (UniProt Q8WWV3)
inactive: [1] -0.02 | [2] 0.017 | [3] -0.021 | [4] 0.056 | [5] 0.072 | [6] -0.057 | [7] 0.009 | [8] -0.016 | [9] 0.059 | [10] -0.048

SDHC (UniProt Q99643)
inactive: [1] 0.002 | [2] 0.071 | [3] 0.032 | [4] -0.244 | [5] 0.004 | [6] 0.179 | [7] -0.067 | [8] 0.016 | [9] -0.004 | [10] 0.133

SCAF1 (UniProt Q9H7N4)
inactive: [1] -0.06 | [2] -0.107 | [3] -0.011 | [4] 0.017 | [5] -0.337 | [6] -0.074 | [7] -0.023 | [8] 0.052 | [9] -0.27 | [10] -0.096

RAPGEF4 (UniProt Q8WZA2)
active: [4] -0.804
inactive: [1] -0.061 | [2] 0.047 | [3] -0.24 | [5] 0.104 | [6] 0.38 | [7] -0.088 | [8] -0.041 | [9] -0.212 | [10] 0.543

RAB6D (UniProt Q53S08)
inactive: [1] 0.005 | [2] -0.008 | [3] -0.036 | [4] -0.058 | [5] 0 | [6] 0.189 | [7] 0.015 | [8] -0.001 | [9] -0.136 | [10] 0.154

RNF181 (UniProt Q9P0P0)
inactive: [1] 0.079 | [2] -0.069 | [3] 0.049 | [4] 0.057 | [5] 0.028 | [6] -0.042 | [7] 0.054 | [8] 0.057 | [9] -0.03 | [10] 0.01

RAF1 isoform 2 (UniProt P04049)
Sequence of UniProt P04049 (P04049 whole entry, looked up): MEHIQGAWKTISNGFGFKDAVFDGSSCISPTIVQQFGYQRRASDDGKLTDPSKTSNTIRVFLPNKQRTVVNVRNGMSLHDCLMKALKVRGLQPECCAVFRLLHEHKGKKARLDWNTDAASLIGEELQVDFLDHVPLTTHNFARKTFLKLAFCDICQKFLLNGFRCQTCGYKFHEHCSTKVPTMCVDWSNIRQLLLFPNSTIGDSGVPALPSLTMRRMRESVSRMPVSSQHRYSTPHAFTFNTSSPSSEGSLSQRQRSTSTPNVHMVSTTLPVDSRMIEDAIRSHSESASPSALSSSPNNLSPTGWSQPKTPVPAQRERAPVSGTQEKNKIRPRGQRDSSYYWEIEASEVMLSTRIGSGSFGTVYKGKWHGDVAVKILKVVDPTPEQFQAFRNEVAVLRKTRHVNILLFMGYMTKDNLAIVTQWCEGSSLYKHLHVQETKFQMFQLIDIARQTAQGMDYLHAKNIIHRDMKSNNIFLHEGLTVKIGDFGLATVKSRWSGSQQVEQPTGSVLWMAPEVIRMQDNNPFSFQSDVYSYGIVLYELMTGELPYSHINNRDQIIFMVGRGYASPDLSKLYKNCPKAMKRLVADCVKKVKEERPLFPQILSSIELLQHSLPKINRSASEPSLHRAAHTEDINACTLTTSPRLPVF
inactive: [1] 0.077 | [2] 0.014 | [3] -0.047 | [4] 0.046 | [5] -0.014 | [6] -0.118 | [7] 0.025 | [8] 0.025 | [9] -0.004 | [10] -0.016

REEP6 (UniProt Q96HR9)
inactive: [1] 0.066 | [2] 0.047 | [3] -0.04 | [4] -0.269 | [5] -0.006 | [6] 0.056 | [7] 0.097 | [8] 0.052 | [9] -0.031 | [10] 0.078
